In the supplement of paper PMC6555819:

The sequences below were run on VDR:RXRa (NR concentration 270 nM, RXRa partner concentration 90 nM) (assay: PBM binding z-score (relative to random genomic background probes); higher = stronger binding; sequences stand for … in GC…GCGATTGACAGCGTAGAATGAAGG).
Description: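 Protein-binding microarray (Agilent 4x180K custom design, double-stranded 60-nt probes: 5' GC cap, 34-nt variable region, 24-nt constant primer region; full probe sequence given). Purified or IVT nuclear receptor:RXRα heterodimers (3:1 NR:RXRα, mostly 270:90 nM) or homodimers were incubated for 1 h in PBS with 2% milk and no ligand, then detected with Alexa488 antibodies. Fluorescence from o1-orientation probes (~5 replicates averaged) was converted to z-scores against 500 random hg19 background probes. Variable regions are seed direct-repeat (DR0–DR5) sites, all their single-nucleotide variants and half-site ablations.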
With TCTAGTTTGTCACGGAGGTCACACACGACGGGTA the PBM binding z-score was 4.63.
Sequence CCTCGAAGGACAGAAGGTCAGAGCTGTCCGCTTT has a PBM binding z-score of 0.957.
Sequence AGTCAAAGCTCATCTAGGTAACGTAAGATATGCT has a PBM binding z-score of -0.215.
TCATATAGGTAAAGGTTAAAGTCGAACGATATGA gave a PBM binding z-score of 1.98.
ACTAGCAGGCCAAGTTTGGGTCACTCATACAAAG gave a PBM binding z-score of 0.68.
With TTACCAAGGTGAAAGGTCGCTGATGCACGCCTTG the PBM binding z-score was 2.72.
Work on TAGCCTAGGTCAGATCGGGCCATTATACGCTATA yielded a PBM binding z-score of 1.6.
For TCTCGGAGGACATGAAAGGTCAGAGCTCGACATC, the PBM binding z-score was 2.81.
Work on CGTCCAAGGTCAGAGACGTCAGTGAATGCCGAGT yielded a PBM binding z-score of 2.76.
For ACTAGCAGGCCAAGTTTGGGTCCCTCAAACAAAG, the PBM binding z-score was -0.796.
With CCTGACAGGTGAGAAGGTAACTCAGCCTCGATTA the PBM binding z-score was -0.0801.
With GATACAGGGACAGCTAGAGGCCAGAGTATGGAAA the PBM binding z-score was -0.526.
CCTACTGGGCCAAGGGTCATTGATTCCAATGCTC gave a PBM binding z-score of 3.45.
CCTTACGGGTCACTCCAGGTTATAGGATCGGAGT showed a PBM binding z-score of 4.34.
For CCTATTAGTTGACCGTAAGGGCAACCGAAGCTCG, the PBM binding z-score was 0.821.
AGAATGAGGTTACCAAAGATCAGGGAGACGCTTG was tested, and the PBM binding z-score was 1.51.
GCTAGCAGGCCATATGGGTCACTCAATGACGGGC showed a PBM binding z-score of 0.951.
Sequence CTGACTGGGGCAAGGTTACCATAACGCACAGCCA has a PBM binding z-score of 0.261.
Sequence GGAACGAGTGCATTCGAGTTGATAGCATGGCGAT has a PBM binding z-score of 2.95.
Work on TTACCAGGGTGAAAGGTCGTTGATGCACGCCTTG yielded a PBM binding z-score of 3.28.
AGAACGAGGGCAAGGAGTTGATAGCACGGGTGGC was tested, and the PBM binding z-score was 3.32.
In the case of TTACCAAGGTGAAGGTCGCTGATCCCTCTGTAGA, the PBM binding z-score was 0.493.
With ACTATTAGTTGAGACGCGGGCAACCGATAGGTTG the PBM binding z-score was -0.235.
CAAACTAGGTCACCGGAAGGTCAAAGTACGCATG gave a PBM binding z-score of 6.17.
Sequence TTACCAAGGTGTAAGGTCGTTGATGCACGCCTTG has a PBM binding z-score of 1.08.
Sequence GATACAGGGTCACCTAGAGGCCAGAGTATGGAAA has a PBM binding z-score of 4.76.
GCGACTGTGGCAAAGCAGGTTACCATAAGGTTGG was tested, and the PBM binding z-score was -0.352.
For TCTATTAGTTGCAGGGCAACCGACGAGTCCGTTT, the PBM binding z-score was 0.743.
Sequence CAGCCTAGGTCAAGGCCAGTATAGGAGGAACGTT has a PBM binding z-score of 1.3.
In the case of CCTACTGGGCCATTCAGAGGTCCTTGATCATATG, the PBM binding z-score was -0.591.
TCGAGTAGGTTTGGGGCATTCAGAATGGCGTCGA was tested, and the PBM binding z-score was -0.0942.
TGTATTAGTTGATTAGGGCAACCGAAACAGCGGA was tested, and the PBM binding z-score was 0.00753.
With CCGACTGGGTCAGAAAGGTTACCATACCATCCGG the PBM binding z-score was 4.2.
TCTGCTAGGTCAACGACGGTCAGCTAATCTGCTA was tested, and the PBM binding z-score was 2.
CATCCAAGGTCAAGGTCAGTGAAAGAGACTCGAA was tested, and the PBM binding z-score was 5.07.
TCTTCTAGGTCAACGATGGTCAGCTAATCTGCTA gave a PBM binding z-score of 2.41.
In the case of AATACAGGGTCATCGTAGGCTAGAGTACGCACAG, the PBM binding z-score was 5.2.
Sequence AATACAGGGTCACTAGGCCATAGTAGGTACGAAT has a PBM binding z-score of 4.25.
CGTCCAAGGTCAGAGATGTCAGTGAATGCCGAGT gave a PBM binding z-score of 3.64.
CGAAGTAGGTCAGAACAGGACAGTGAAGGATGAT gave a PBM binding z-score of 0.559.
